Values without a mark were called inactive.

One test can be described thus: basal CRE-LacZ reporter activity in PC12 – cell-based, unstimulated, primary screen (AID 1145). Conditions: no forskolin, luminescence, 4.5 h, higher = more signal, called active from +8 up or from −8 down.
On to `C=CC[C@]1(C(=O)O)N=C(c2ccc(OCCCO)cc2)O[C@H]1c1ccccc1CN=[N+]=[N-]`, for which the z-score was 0.274. For `NC(=O)[C@@]1(CCS(=O)(=O)c2ccccc2)N=C(c2ccc(OCCCO)cc2)O[C@H]1c1ccccc1`, the z-score is 0.0451.

`C=C(CCCC)/C(=C/C[C@H](OC(C)=O)c1ccc(CO)o1)c1cc(C(=O)OC)ccc1OC`: the z-score is 0.709. In the case of `O=C1O[C@@H](c2ccccc2)[C@@H](c2ccccc2)N2[C@@H](c3ccc(O)cc3)[C@]3(C(=O)Nc4ccccc43)[C@@H](C(=O)NC[C@H](O)c3ccccc3)[C@H]12`, the z-score is 0.0921.

A further test in a line: forskolin-driven CRE-LacZ activity in PC12 – cell-based, CRE-LacZ reporter, forskolin-stimulated, primary screen (AID 1146).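 Also: PC12 cells with 6xCRE LacZ reporter stimulated by forskolin 10 µM; beta-galactosidase reporter signal reflecting CREB driven transcription.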 Conditions: luminescence, 4.5 h, higher = more signal, called active from +8 up or from −8 down.
In the case of `O=C1O[C@H](c2ccccc2)[C@H](c2ccccc2)N2[C@H]1[C@@H](C(=O)NC[C@H](O)c1ccccc1)[C@]1(C(=O)Nc3ccc(C#CC4(O)CCCCCC4)cc31)[C@H]2c1ccccc1OCCO`, the z-score is -0.349. Take `O=C1OCCC=C[C@H]2OC34C=CCN(c5ccc6ccccc6c5)C(=O)[C@H]3N(CCCCCCO)C(=O)[C@@H]4C12` (some centres undefined): the z-score is 0.771. For the compound `COC(=O)C(CC#Cc1ccc2c(c1)[C@]1(C(=O)N2)[C@H](C(=O)N2CCCCCCC2)[C@H]2C(=O)O[C@H](c3ccccc3)[C@H](c3ccccc3)N2[C@@H]1c1ccccc1OCCO)C(=O)OC`, the z-score was -0.81. Still for that read-out and setting: with `[N-]=[N+]=Nc1ccccc1[C@@H]1OC(c2ccc(OCCCO)cc2)=N[C@]1(CCS(=O)(=O)c1ccccc1)C(=O)N1CCCCC1` the figure was -0.642; with `CCOC(=O)C[C@H]1[C@H](OC(=O)c2cc3ccccc3oc2=O)[C@@H](NC(=O)c2ccc3ccccc3c2)c2cc(OCCCO)ccc2N1C(=O)c1ccccc1`, 0.368; with `COCCOC(=O)N1C(=O)[C@@]2(c3cc(C#CCCO)ccc31)[C@H](c1ccc(O)cc1)N1[C@H](c3ccccc3)[C@H](c3ccccc3)OC(=O)[C@H]1[C@@H]2C(=O)N1CCCCCCC1`, -0.268. On to `O=[N+]([O-])c1ccc(C[n+]2ccc(CCCO)cc2)o1`, for which the z-score is 0.619. As for `COCCn1c(C(=O)N2CCCC2)cc2c1C[C@H]1CN(C(=O)c3ccccc3)[C@@](Cc3ccc(OC)cc3)(C(=O)OC)[C@@H]21`, the z-score is 0.699. For the compound `O=C1c2ccccc2[C@](Cc2ccccc2I)(C(=O)O)[C@H](c2ccc(CO)cc2)N1Cc1ccccc1C(F)(F)F`, the z-score was 0.748. The same measure, in the same setting: with `COc1ccc(C#Cc2ccc3c(c2)[C@]2(C(=O)N3)[C@H](C(=O)N3CCN(c4ncccn4)CC3)[C@H]3C(=O)O[C@H](c4ccccc4)[C@H](c4ccccc4)N3[C@@H]2c2ccc(O)cc2)cc1` the figure was -0.612.

Turning to `Oc1ccc2cc[n+](Cc3cccc(OC(F)(F)F)c3)cc2c1`, the z-score is -0.668. The same measure, in the same setting: the value for `O=C1[C@H]2C=C(Br)[C@H](C[C@@H]2OCCOCCO)[C@@]12CO2` was 1.6; that for `CC(c1ccccc1)C(O)C1C=CC2C(=O)N(Cc3ccccc3)C(=O)C2N1n1cnnc1` (centres undefined) was 0.945; that for `COCCCNC(=O)[C@@]1(C)c2ccccc2C(=O)N(Cc2ccccc2)[C@H]1c1ccc(CO)cc1` was -0.463. Still for that read-out and setting: with `NC(=O)NCC#Cc1ccc2c(c1)[C@]1(C(=O)N2)[C@H](c2ccc(O)cc2)N2[C@H](c3ccccc3)[C@H](c3ccccc3)OC(=O)[C@H]2[C@@H]1C(=O)N1CCN(c2ncccn2)CC1` the figure was 0.128; with `C=C[C@H](C)[C@H](OC(=O)Nc1ccc(OC)cc1)c1ccc(O)c2ccccc12`, 0.544. With `COCC1C2CC[C@H]3C(OCc4ccc(F)cc4C(F)(F)F)OC[C@]4(C)[C@H]3C2=C(CN4C(=O)OC(C)(C)C)[C@H](C)C1COC` (some centres undefined), the z-score was 0.172. Turning to `C=CCN1C(=O)[C@]2(Cc3ccccc31)N=C(c1ccc(OCCCO)cc1)O[C@@H]2c1ccccc1`, the z-score is -0.436.

In the case of `[N-]=[N+]=NCc1ccccc1[C@@H]1OC(c2ccc(OCCCO)cc2)=N[C@]1(Cc1ccccc1)C(=O)O`, the z-score is -0.707. As for `O=C(NCCN1CCOCC1)[C@@H]1c2ccccc2C(=O)N(Cc2cc(F)cc(C(F)(F)F)c2)[C@H]1c1ccc(CO)cc1`, the z-score is 0.0284. Still for that read-out and setting: with `O=c1cccc(-c2ccccc2)o1` the figure was 0.137; with `O=C1O[C@@H](c2ccccc2)[C@@H](c2ccccc2)N2[C@@H](c3ccc(O)cc3)[C@]3(C(=O)Nc4ccccc43)[C@@H](C(=O)N3CCCCCCC3)[C@H]12`, 0.276; with `Cc1ccccc1/C=C/C=O`, 0.834. Regarding `COc1ccc([Si](C)(C)[C@H]2[C@H](CC(=O)N3Cc4ccccc4C[C@H]3CO)O[C@@]3(C(=O)N(Cc4cccc(I)c4)c4ccccc43)[C@@H]2C)cc1`, the z-score was -0.919.

Take `C=C(/C(=C/C[C@@H](OC(C)=O)c1ccc(CO)o1)c1cnc2ccccc2c1)C(C)C`: the z-score was -0.731. In the case of `[N-]=[N+]=NCc1ccccc1[C@@H]1OC(c2ccc(OCCCO)cc2)=N[C@]1(Cc1ccccc1N=[N+]=[N-])C(N)=O`, the z-score was 0.15. For the compound `C=CCOC(=O)[C@H]1[C@@H]2C(=O)O[C@@H](c3ccccc3)[C@@H](c3ccccc3)N2[C@@H](c2ccc(OCCOC(=O)[C@H]3C[C@H]4C(=O)N[C@@H](CCCC[N+](C)(C)C)C(=O)N4[C@H]3c3ccc(O)cc3)cc2)[C@]12C(=O)Nc1ccccc12`, the z-score was -1.06. Same read-out and setting: the value for `CC1CC/C=C\[C@H]2OC34C=CCN(Cn5nnc6ccccc65)C(=O)[C@H]3N(CCCO)C(=O)[C@@H]4C2C(=O)O1` (some centres undefined) was -0.759. With `Cc1cc(C)c(C(O)C2C=CC3C(=O)NC(=O)C3N2Nc2ccccn2)c(C)c1` (centres undefined), the z-score is -0.0376. On the same count and under the same terms, with `C=C[C@@H](C)[C@@H](OC(=O)Nc1ccc(OC)cc1)c1ccc(O)c2ccccc12` the figure was 0.999; with `[N-]=[N+]=NCc1ccccc1[C@H]1OC(c2ccc(OCCCO)cc2)=N[C@@]1(Cc1ccccc1)C(=O)NCC(O)CO` (some centres undefined), 0.452; with `C=CC[C@]1(C(=O)O)N=C(c2ccc(OCCCO)cc2)O[C@H]1c1ccccc1CN=[N+]=[N-]`, -0.0119. On to `NC(=O)[C@@]1(CCS(=O)(=O)c2ccccc2)N=C(c2ccc(OCCCO)cc2)O[C@H]1c1ccccc1`, for which the z-score is -1.38. On to `C=C(CCCC)/C(=C/C[C@H](OC(C)=O)c1ccc(CO)o1)c1cc(C(=O)OC)ccc1OC`, for which the z-score is 0.0467. Same read-out and setting: the value for `O=C1O[C@@H](c2ccccc2)[C@@H](c2ccccc2)N2[C@@H](c3ccc(O)cc3)[C@]3(C(=O)Nc4ccccc43)[C@@H](C(=O)NC[C@H](O)c3ccccc3)[C@H]12` was 0.175.

Source of the values: PubChem BioAssay.
